Rtt109 HAT inh: inhibitors of C. albicans Rtt109/Vps75 HAT, primary screen, biochemical, ThioGlo CoA-SH fluorescence, plate reader; hit rate 0.16% among 330,000; inhibition, % at 34.9 µM; purified Rtt109/Vps75, 4 h;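 active means inhibition of at least 50% in every replicate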
TPT1 inh: Candida albicans TPT1 enzyme inhibitors, primary screen, biochemical, fluorescence polarization; hit rate 0.81% among 300,000; tRNA 2'-phosphotransferase TPT1 (Candida albicans SC5314); inhibition, % at 5 µM; recombinant caTPT1, FP RNA substrate dephosphorylation;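 active means inhibition above the mean of all tested compounds plus 3 SD, set per screening campaign, cut at about 24% in these data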;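 further: plate controls were DMSO alone for no effect and ferristatin control at 100 nM for full effect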
WT yeast gro inh: growth inhibition of WT strain, primary screen, mitochondrial fusion inhibitor project, WT and mutant strains, chemical genetic. mitochondrial fusion phenotypic screen. inhibition, % at 10 µM. hit rate 2.1% among 190,000; in the data active means inhibition above about 58%; tested in S. cerevisiae
Platelet DG rel: inhibitors of platelet dense granule secretion, primary screen, cell-based, MLPCN, human platelets; AID 1663, 2009; human platelet-rich plasma, SFLLRN dense granule ATP release, luminescence; hit rate 0.22% among 300,000; inhibition, %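 (compounds screened at 7.5 µM in platelet-rich plasma)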;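 active means mean replicate score, as percent of positive control, at or above 50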
PHOSPHO1 inh: PubChem AID 1565; hit rate 1.1% among 290,000; recombinant PHOSPHO1, absorbance phosphatase assay; Phosphoethanolamine/phosphocholine phosphatase (Homo sapiens), Q8TCT1; inhibition, % at 13.3 µM; in the data active means inhibition above about 60%
Target sequence (Q8TCT1 whole entry, looked up): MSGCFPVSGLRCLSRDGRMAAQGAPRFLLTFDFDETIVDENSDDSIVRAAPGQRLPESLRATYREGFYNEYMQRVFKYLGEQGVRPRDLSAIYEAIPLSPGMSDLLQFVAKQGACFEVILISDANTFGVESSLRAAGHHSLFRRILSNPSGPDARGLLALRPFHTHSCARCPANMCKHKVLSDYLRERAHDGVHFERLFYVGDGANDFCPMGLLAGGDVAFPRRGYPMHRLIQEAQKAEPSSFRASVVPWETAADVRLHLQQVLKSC
SKKanGAS inh: S. pyogenes SKKanGAS growth inhibitors in kanamycin, primary screen, streptokinase expression inhibitor project, SKKanGAS strain, BacTiter-Glo luminescence. 6 h. inhibition, % at 7.5 µM. hit rate 1.3% among 300,000;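 active means mean replicate score, as percent of positive control median, at least 50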;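 further: strain carries kanamycin resistance gene driven by streptokinase promoter and grows in 40 µg/ml kanamycin; loss of luminescence reflects streptokinase promoter inhibition or plain growth inhibition; 0% = median of DMSO wells and 100% = positive control at its reference dose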
An asterisk follows results filed as active; ? = inconclusive; . = not tested or not shown. Compounds with a hit are over-represented: about 3.9% of the library has one in this group of screens.

SMILES	Rtt109 HAT inh	TPT1 inh	WT yeast gro inh	Platelet DG rel	PHOSPHO1 inh	SKKanGAS inh
O=C(c1csc(Nc2ccccc2Cl)n1)N1CCCC1	-2	-2	69*	-9	0	-12
Cc1cc(NS(=O)(=O)c2ccc(NC(=O)c3ccccc3C)cc2)no1	5	-2	.	-1	-9	6
Cc1cc(C)c2nc(NNC(=O)c3cc(-c4cccs4)nc4ccccc34)sc2c1	-9	8	64*	6	-1	89*
O=C(O)CCCCCN1C(=O)/C(=C\c2ccncc2)SC1=S	10	2	-8	13	-21	-3
CCO[C@H]1OC(C(=O)Nc2ccccc2)=C[C@@H](c2ccc(Br)cc2)[C@@H]1CCCO	-1	0	65*	-4	28	11
COc1ccc(OC)c(Nc2nc(-c3sc(NC(=O)c4ccccc4)nc3C)cs2)c1	.	36*	26	0	34	16
O=C(c1ccco1)N1CCN(C(=S)Nc2ccccc2C(F)(F)F)CC1	-9	0	.	-4	28	-7
CCC(C)c1ccccc1NC(=O)COC(=O)c1ccc2[nH]c3c(c2c1)CCCC3 (centres undefined)	0	-4	62*	-3	6	4
O=C(/C=C/c1cccc2ccccc12)c1ccncc1	4	3	7	3	1	10
c1ccc(Nc2cc(Nc3ccccc3)[nH]n2)cc1	-5	0	10	6	69*	23
Cc1ccc(CSc2nc3c(c(SCC(=O)O)n2)CCCC3)cc1	12	-3	-30	1	28	14
Cc1ccc2c(c1)C(N1CCCC1=O)CC(c1ccco1)N2 (centres undefined)	-11	0	48	14	76*	11
CCN(C(=O)COC(=O)c1cc(-c2cccs2)nc2ccccc12)C1CCS(=O)(=O)C1 (centres undefined)	-1	4	14	?	63*	-1
O=C(CSc1nn(-c2ccccc2)c(=S)s1)NC(=O)NCc1ccco1	-7	-3	8	9	78*	9
CC(C)OC(=O)CSc1nnc(-c2ccc(C(C)(C)C)cc2)n1N	-26	-2	19	-4	67*	-23
Cn1c(Cc2ccccc2)nnc1SCC(=O)Nc1ccc(N2CCOCC2)cc1	-19	0	.	3	3	-9
COC(=O)c1cc(C(=O)Nc2nc3ccccc3[nH]2)cc([N+](=O)[O-])c1	0	4	.	0	24	63*
N/C(=N\OC(=O)c1ccccc1Cl)c1ccccn1	1	0	15	56*	32	19
O=C(NC1CCN(c2ncccn2)CC1)c1c(F)cccc1F	-5	2	.	12	9	12
O=C(COC(=O)/C=C/c1ccc(C(F)(F)F)cc1)NC(=O)NCc1ccco1	6	.	.	.	.	.
CC(=O)NC(c1ccco1)c1ccc2cccnc2c1O (centres undefined)	0	-4	32	-2	-15	40
Nc1nc(-c2ccc([N+](=O)[O-])cc2)c(C(=O)Nc2ccc(Cl)cc2)s1	0	-1	.	-2	-15	-5
C/C(=C/CCC(C)C1CCC2(C)C3CCC4C(C)(C)C(=O)CCC4(C)C3=CCC12C)C(=O)O (centres undefined)	.	.	.	-1	22	105*
O=C(Nc1ccccc1)OC1CCC2CC1CCC2OC(=O)Nc1ccccc1 (centres undefined)	18	-4	67*	23	-5	52*
O=C(CC1S/C(=N/N=C2CCCCCC2)NC1=O)Nc1ccccc1C(F)(F)F (centres undefined)	14	-1	.	3	22	1
CCNc1nc(Oc2c(Cl)cccc2Cl)cc(C(F)(F)F)n1	5	-1	-3	0	36	53*
Cc1ccc(C(c2nnnn2C2CCCCC2)N2CCc3ccccc32)cc1 (centres undefined)	2	0	38	-6	1	20
CC(=O)N(CC(C)C(=O)O)c1c(I)cc(I)c(N)c1I (centres undefined)	-2	1	.	.	.	.
Cc1ccc(-c2ccnc(=S)[nH]2)cc1	-14	-1	4	-4	90*	-15

Bioassay records deposited in PubChem BioAssay by several laboratories.
